Measurements from paper PMC4552634, “A New Set of Chemical Starting Points with Plasmodium falciparum Transmission-Blocking Potential for Antimalarial Drug Discovery” (PLoS ONE, 2015).
Out of some 13,000 compounds screened, about 3,200 (25%) showed an effect of 50% or more. Some of the results follow.

Each molecule was assayed on P. falciparum stage V gametocytes. Settings: 48 h, 5 µM; inhibitor.
Design: BacTiter-Glo ATP luminescence viability of purified stage V gametocytes in 384-well plates, per cent inhibition versus DMSO

Compound	% Inhibition
O=C(Cc1ccccc1)NC1(c2ccccc2)CCN(CCc2c[nH]c3ccc(F)cc23)CC1 [TCMDC-131991]	26.26%
O=C(Nc1ccc(Cl)c(Cl)c1)Nc1ccc2c(c1)CCNCC2 [TCMDC-133731]	29.44%
CN1CCN(C(C(=O)NCc2cc(Cl)cc(Cl)c2)c2ccccc2-c2ccsc2)CC1 (centres unmarked) [TCMDC-135388]	68.05%
CCCNCc1ccc(-c2ccc(CN(CCOC)C(=O)CCC(=O)c3ccc(OC)c(F)c3)cc2)nc1 [TCMDC-141537]	97.99%
O=C(Nc1ccc(-c2ccc(CN3CCNCC3)cc2)cc1)c1cccc(Cl)c1 [TCMDC-132590]	87.95%
Cc1c(C)n(C2CCCCC2)c2ncnc(OC3CCN(CC(=O)N4CCCC4)CC3)c12 [TCMDC-124854]	2.854%
O=C(Nc1ccc(C(F)(F)F)cc1)c1cccc(S(=O)(=O)NC2CCN(Cc3ccccc3)C2)c1 (centres unmarked) [TCMDC-132484]	-13.38%
CCCN(CC1CC1)c1ncc(-c2cccc(CNCCC3CCCN3C)c2)cn1 (stereo not drawn) [TCMDC-133142]	40.53%
Nc1cccc(CNCc2ccc(-c3ccc(-c4nc5ccccc5[nH]4)s3)cc2)c1 [TCMDC-132927]	-10.94%
CN1CCN(c2ccc(-c3cccc(NC(=O)c4ccc5ccccc5c4)c3)nn2)CC1 [TCMDC-125349]	17.67%
O=C(Nc1ccon1)c1cc(-c2cccnc2)nc2ccc(Cl)cc12 [TCMDC-124360]	-4.584%
CC(C)(C)c1nn(-c2ccccc2)c2[nH]c(=O)c(CNCCc3ccccc3)cc12 [TCMDC-125381]	14.37%
CN1CCCC(CN2CCN(Cc3cccc(-c4csc(-c5nc6ccccc6[nH]5)c4)c3)CC2)C1 (centres unmarked) [TCMDC-133913]	1.76%
O=C(c1ccc([N+](=O)[O-])o1)N1CCN(c2nc3c(Cl)cccc3s2)CC1 [TCMDC-124316]	86.16%
Clc1ccc(-c2cnc3ccc(NCc4ccncc4)nn23)cc1 [TCMDC-136682]	21.16%
CN(Cc1ccc(C#N)cc1)C1CCN(c2cc(NC(=O)c3cccc(F)c3)ccn2)CC1 [TCMDC-134976]	-19.78%
Cc1cc(N[C@@H](Cc2ccccc2)C(=O)Nc2ccccc2)nc(NCCc2cccnc2)n1 [TCMDC-134820]	59.14%
CC(C)c1ccc(N(CC(=O)N/N=C/c2ccc(C(F)(F)F)cc2)S(=O)(=O)c2ccc(C(F)(F)F)cc2)cc1 [TCMDC-135354]	13.17%
COc1cc(C(=O)Nc2nc3ccccc3[nH]2)ccc1OCC(=O)Nc1cccc(C(F)(F)F)c1 [TCMDC-125460]	11.63%
O=C(NCCN1CCCC1)c1ccc(-c2cccc(-c3nc4ccc(F)cc4[nH]3)c2)cc1 [TCMDC-132321]	-17.02%
C=CCc1cc(C2CCN(CCCCNC(=O)c3ccc(-c4ccc(C#N)cc4)cc3)CC2)c(OCC(N)=O)c2c1CCCC2 [TCMDC-135625]	-14.83%
CCCN(CCC)CCCNc1ccc(C(=O)Nc2ccc(C(C)C)cc2)cc1[N+](=O)[O-] [TCMDC-125688]	90.5%
COc1ccc(CCN(C)CCCCc2ccc(NC(=O)c3cccc4c(=O)c5cc(F)ccc5sc34)cc2)cc1OC [TCMDC-131961]	94.02%
Fc1c(CNCC2CCN(CC3CCCCC3)CC2)cccc1C(F)(F)F [TCMDC-141348]	4.763%
O=c1cc(NCCCNCc2ccc(C(F)(F)F)cc2F)[nH]c2ccccc12 [TCMDC-139427]	7.285%
COc1ccc(C(=O)N2CCC3(CC2)C(=O)N(CC(=O)NC2CCCCC2)CN3c2ccccc2)c(OC)c1 [TCMDC-125169]	-35.99%
